Experimental data: PubChem BioAssay (EPA / NIEHS)
Active and inactive are the calls of the source. Rule for the calls: active = hit-call score of the fitted dose curve at least 0.9, where 1 is the maximum; inactive = score below 0.9.

What was measured:
[1] = ATG_AP_1_CIS: Attagene CIS-FACTORIAL HepG2 Assay for human Activator Protein 1 (AP-1) (AID 2282931); settings: HepG2 Attagene cis-factorial AP-1 reporter mRNA; actives raise or lower the signal
How it was run: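 HepG2, transient cis-reporter transfection; 24 h; readout RT-PCR/CE fluorescence; DMSO baseline, gain and loss fitted.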

[2] = ATG_AP_2_CIS: Attagene CIS-FACTORIAL HepG2 Assay for human Activator Protein 2 (AP-2) (AID 2282932); settings: HepG2 AP-2 cis-reporter, Attagene transcription factor profiling; actives raise or lower the signal
How it was run: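 HepG2 cells were transiently transfected with multiple cis-promoter reporter transcription units and dosed for 24 h. Reporter mRNA was measured by RT-PCR with capillary electrophoresis fluorescence; bidirectional fits relative to DMSO baseline.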

[3] = ATG_BRE_CIS: Attagene CIS-FACTORIAL HepG2 Assay for human Bone Morphogenetic Protein (BMP) Response Element (BRE) (AID 2282933); settings: HepG2 BMP response element reporter, Attagene transcription factor profiling; actives raise or lower the signal
How it was run: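 Multiplexed cis-reporter assay, HepG2, 24 h exposure. mRNA from reporter units quantified via RT-PCR/CE; DMSO baseline; bidirectional curve fit.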

[4] = biological target: Retinoic acid receptor alpha (Homo sapiens) (UniProt P10276); experiment: ATG_DR5_RAR_CIS: Attagene CIS-FACTORIAL HepG2 Assay for human Retinoic Acid Receptor Alpha (RARE), DR5 submotif (AID 2282934); settings: HepG2 Attagene cis-factorial RARE DR5 reporter, mRNA; actives raise or lower the signal;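 for AC50: reporter responds to endogenous RAR alpha beta and gamma in HepG2 not RARA alone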
How it was run: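 Endpoint fitted in both directions relative to DMSO as negative control. It reflects DR5 cis-element reporter mRNA induction in transiently transfected HepG2 cells, measured 24 h after dosing through RT-PCR and fluorescent capillary electrophoresis.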

[5] = biological target: Transcription factor E2F1 (Homo sapiens) (UniProt Q01094); experiment: ATG_E2F_CIS: Attagene CIS-FACTORIAL HepG2 Assay for human E2F Transcription Factor 1 (AID 2282935); settings: HepG2 Attagene cis-reporter, E2F reporter RNA transcripts; actives raise or lower the signal
How it was run: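 HepG2 cells transiently transfected with multiplexed cis-element reporter units, dosed for 24 h. Reporter mRNA measured by RT-PCR, 6-FAM primer-extension labeling, HpaI digestion and capillary electrophoresis; bidirectional fit versus DMSO baseline.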

[6] = ATG_E_Box_CIS: Attagene CIS-FACTORIAL HepG2 Assay for human Enhancer Box (E-box) (AID 2282936); settings: HepG2 E-box cis-reporter transcription, actives raise or lower the signal
How it was run: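 HepG2 cells transiently transfected with multiplexed cis-element reporter units sensing endogenous transcription factor activity; 24 h compound exposure. Reporter mRNA measured by RT-PCR, 6-FAM primer extension, HpaI digestion and capillary electrophoresis; bidirectional fit versus DMSO.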

[7] = ATG_M_61_CIS: Attagene CIS-FACTORIAL HepG2 Assay for M61 Transcription Factor (Internal Marker) (AID 2282937); settings: HepG2 Attagene CIS-FACTORIAL M61 internal marker reporter; actives raise or lower the signal
How it was run: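 Transfect HepG2 with MRTUs; dose 24 h; isolate RNA; reverse-transcribe with DNase I treatment; PCR-amplify, FAM-label and cut with HpaI for 2 h at 37 C; resolve by CE. Bidirectional fitting against DMSO.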

[8] = ATG_EGR_CIS: Attagene CIS-FACTORIAL HepG2 Assay for human Early Growth Response 1 (EGR1) (AID 2282938); settings: HepG2 Attagene CIS-FACTORIAL EGR reporter mRNA; actives raise or lower the signal
How it was run: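 After a 24 h treatment of transiently transfected HepG2 cells, total RNA was reverse-transcribed and reporter sequences PCR-amplified, labelled and run on capillary electrophoresis. Reporters sit under cis-regulatory promoters sensing endogenous factors.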

[9] = ATG_M_19_CIS: Attagene CIS-FACTORIAL HepG2 Assay for M19 Transcription Factor (Internal Marker) (AID 2282939); settings: HepG2 Attagene CIS-FACTORIAL M19 internal marker reporter; actives raise or lower the signal
How it was run: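 Signals come from fluorescence of labelled reporter-specific PCR fragments resolved by capillary electrophoresis, following 24 h treatment of HepG2 cells transfected with cis-promoter reporter units; activity was fitted in both directions relative to DMSO.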

[10] = ATG_ERE_CIS: Attagene CIS-FACTORIAL HepG2 Assay for Estrogen Response Element (ERE) (AID 2282940); settings: HepG2 ERE cis-reporter, Attagene RNA transcript; actives raise or lower the signal
How it was run: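 Fluorescence of capillary-separated, FAM-labelled reporter cDNA fragments indicates reporter mRNA levels in HepG2 cells exposed to chemicals for 24 h. Transient transfection with cis-regulated units; data fitted in both directions against DMSO.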

[11] = ATG_Ets_CIS: Attagene CIS-FACTORIAL HepG2 Assay for human Erythroblast Transformation Specific (ETS) (AID 2282941); settings: HepG2 ETS cis-reporter transcription, actives raise or lower the signal
How it was run: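 Steps: transfect HepG2 with multiple reporter units; treat compound 24 h; isolate RNA, DNase-treat, reverse-transcribe; PCR-amplify, label with 6-FAM, digest with HpaI; separate by capillary electrophoresis. Activity fitted both directions versus DMSO.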

[12] = biological target: Hepatocyte nuclear factor 3-beta (Homo sapiens) (UniProt Q9Y261); experiment: ATG_FoxA2_CIS: Attagene CIS-FACTORIAL HepG2 Assay for human Forkhead box A2 (FOXA2) (AID 2282942); settings: HepG2 cis-reporter transcription factor activity, 24 h; actives raise or lower the signal
How it was run: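 24 h dosing of HepG2 bearing cis-reporter constructs; mRNA readout by RT-PCR/CE fluorescence; bidirectional fit, DMSO baseline.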

[13] = ATG_FoxO_CIS: Attagene CIS-FACTORIAL HepG2 Assay for human Forkhead box O (FoxO) (AID 2282943); settings: HepG2 Attagene cis-reporter, FoxO element, mRNA; actives raise or lower the signal
How it was run: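 Values reflect reporter mRNA induction or loss in HepG2 cells 24 h post-dosing, fitted bidirectionally with DMSO as negative control and baseline. Detection used RT-PCR and fluorescence capillary electrophoresis.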

[14] = ATG_GATA_CIS: Attagene CIS-FACTORIAL HepG2 Assay for human GATA Binding Protein (AID 2282944); settings: HepG2 GATA cis-element reporter, Attagene multiplex mRNA; actives raise or lower the signal
How it was run: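 After transfecting HepG2 cells with multiple cis-regulated reporter units, chemicals are dosed for 24 h; isolated RNA undergoes RT-PCR and fluorescent labeling before capillary electrophoresis, with activity expressed against DMSO.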

[15] = ATG_GLI_CIS: Attagene CIS-FACTORIAL HepG2 Assay for human Zinc Finger Protein GLI1 (AID 2282945); settings: HepG2, Attagene cis-factorial reporter mRNA, GLI element; actives raise or lower the signal
How it was run: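 HepG2 cells transiently transfected with cis-promoter multiplexed reporter units report endogenous transcription factor activity. After 24 h chemical exposure, reporter mRNA was quantified by RT-PCR, 6-FAM labelling, HpaI digestion and capillary electrophoresis, with bidirectional fitting against DMSO.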

[16] = ATG_GRE_CIS: Attagene CIS-FACTORIAL HepG2 Assay for human Glucocorticoid Response Elements (GRE) (AID 2282947); settings: HepG2 GRE cis-reporter, Attagene multiplex mRNA; actives raise or lower the signal
How it was run: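 HepG2 cells transiently transfected with multiple cis-promoter reporter units measure endogenous TF activity; 24 h compound exposure. Reporter mRNA quantified by RT-PCR, FAM labelling, HpaI digestion and capillary electrophoresis; bidirectional fit vs DMSO baseline.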

[17] = ATG_ISRE_CIS: Attagene CIS-FACTORIAL HepG2 Assay for human Interferon Regulatory Factor 1 (IRF1) binding to an Interferon-Stimulated Response Element (ISRE) (AID 2282948); settings: HepG2 ISRE cis-reporter (Attagene), mRNA transcription readout; actives raise or lower the signal
How it was run: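 Transfected HepG2 (multiple reporter transcription units, cis elements) dosed 24 h. RNA → oligo(dT) RT → PCR → 6-FAM primer extension → HpaI → CE. DMSO = negative control/baseline.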

[18] = ATG_M_32_CIS: Attagene CIS-FACTORIAL HepG2 Assay for M32 Transcription Factor (Internal Marker) (AID 2282949); settings: HepG2 Attagene cis-factorial M32 reporter, mRNA; actives raise or lower the signal;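 note: background control marker of the multiplexed CIS panel rather than a real target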
How it was run: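 Internal background marker read-out: RT-PCR/capillary electrophoresis fluorescence of reporter transcripts from transiently transfected HepG2 cells after 24 h chemical exposure. Activity fitted bidirectionally relative to DMSO negative control.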

[19] = ATG_M_06_CIS: Attagene CIS-FACTORIAL HepG2 Assay for M06 Transcription Factor (Internal Marker) (AID 2282950); settings: HepG2 Attagene CIS-FACTORIAL M06 internal marker reporter; actives raise or lower the signal
How it was run: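 HepG2 liver cells, 24 h exposure. Reporter transcripts from transfected cis-element constructs quantified by RT-PCR/capillary electrophoresis fluorescence. Bidirectional curve fit against DMSO.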

[20] = biological target: Bile acid receptor (Homo sapiens) (UniProt Q96RI1); experiment: ATG_IR1_CIS: Attagene CIS-FACTORIAL HepG2 Assay for human Nuclear Receptor Subfamily 1 Group H Member 4 (NR1H4), IR1 submotif (AID 2282946); settings: IR1 reporter transcription, actives raise or lower the signal
How it was run: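 Transient MRTU transfection, HepG2; 24 h dosing; RNA → RT-PCR → 6-FAM primer extension → HpaI digest → capillary electrophoresis fluorescence. Gain/loss of signal fitted relative to DMSO.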

Measured: AC50

Sequence of Retinoic acid receptor alpha (Homo sapiens) (P10276 whole entry, looked up): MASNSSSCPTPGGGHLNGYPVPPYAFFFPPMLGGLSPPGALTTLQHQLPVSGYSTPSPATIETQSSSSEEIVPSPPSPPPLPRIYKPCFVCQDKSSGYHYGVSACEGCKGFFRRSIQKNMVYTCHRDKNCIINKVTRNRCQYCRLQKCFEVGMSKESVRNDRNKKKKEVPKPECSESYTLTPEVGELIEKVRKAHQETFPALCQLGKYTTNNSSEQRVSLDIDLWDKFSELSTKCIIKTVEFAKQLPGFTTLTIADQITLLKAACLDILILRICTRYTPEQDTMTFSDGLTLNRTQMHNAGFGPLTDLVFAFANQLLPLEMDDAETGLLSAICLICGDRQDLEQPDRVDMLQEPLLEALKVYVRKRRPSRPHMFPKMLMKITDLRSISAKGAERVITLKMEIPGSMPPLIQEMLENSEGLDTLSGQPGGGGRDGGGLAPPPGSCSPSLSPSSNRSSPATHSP
Sequence of Bile acid receptor (Homo sapiens) (Q96RI1 whole entry, looked up): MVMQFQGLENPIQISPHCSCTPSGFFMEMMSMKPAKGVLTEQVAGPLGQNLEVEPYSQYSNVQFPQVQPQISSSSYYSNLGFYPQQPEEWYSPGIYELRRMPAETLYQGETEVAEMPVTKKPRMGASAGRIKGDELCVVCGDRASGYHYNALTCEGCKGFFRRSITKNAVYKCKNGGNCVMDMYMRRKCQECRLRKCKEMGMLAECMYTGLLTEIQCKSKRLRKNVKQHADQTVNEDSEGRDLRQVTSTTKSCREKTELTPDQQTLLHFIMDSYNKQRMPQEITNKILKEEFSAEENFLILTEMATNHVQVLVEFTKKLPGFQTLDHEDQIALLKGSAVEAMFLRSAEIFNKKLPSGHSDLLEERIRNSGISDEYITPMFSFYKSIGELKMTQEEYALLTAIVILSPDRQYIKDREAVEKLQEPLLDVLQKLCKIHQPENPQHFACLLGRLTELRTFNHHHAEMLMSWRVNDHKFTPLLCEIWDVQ
Sequence of Transcription factor E2F1 (Homo sapiens) (Q01094 whole entry, looked up): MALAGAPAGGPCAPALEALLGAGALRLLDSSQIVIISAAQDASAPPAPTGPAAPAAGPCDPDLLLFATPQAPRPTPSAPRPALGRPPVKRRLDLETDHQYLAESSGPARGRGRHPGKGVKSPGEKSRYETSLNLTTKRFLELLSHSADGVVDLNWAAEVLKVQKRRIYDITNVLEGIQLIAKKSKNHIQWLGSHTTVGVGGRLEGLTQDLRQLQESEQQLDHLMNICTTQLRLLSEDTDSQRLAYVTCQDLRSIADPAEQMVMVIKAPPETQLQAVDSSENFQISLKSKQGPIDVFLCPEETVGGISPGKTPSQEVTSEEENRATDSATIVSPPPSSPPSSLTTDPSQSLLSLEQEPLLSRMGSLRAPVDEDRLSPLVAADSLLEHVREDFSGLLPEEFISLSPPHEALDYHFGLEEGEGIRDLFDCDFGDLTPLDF
Sequence of Hepatocyte nuclear factor 3-beta (Homo sapiens) (Q9Y261 whole entry, looked up): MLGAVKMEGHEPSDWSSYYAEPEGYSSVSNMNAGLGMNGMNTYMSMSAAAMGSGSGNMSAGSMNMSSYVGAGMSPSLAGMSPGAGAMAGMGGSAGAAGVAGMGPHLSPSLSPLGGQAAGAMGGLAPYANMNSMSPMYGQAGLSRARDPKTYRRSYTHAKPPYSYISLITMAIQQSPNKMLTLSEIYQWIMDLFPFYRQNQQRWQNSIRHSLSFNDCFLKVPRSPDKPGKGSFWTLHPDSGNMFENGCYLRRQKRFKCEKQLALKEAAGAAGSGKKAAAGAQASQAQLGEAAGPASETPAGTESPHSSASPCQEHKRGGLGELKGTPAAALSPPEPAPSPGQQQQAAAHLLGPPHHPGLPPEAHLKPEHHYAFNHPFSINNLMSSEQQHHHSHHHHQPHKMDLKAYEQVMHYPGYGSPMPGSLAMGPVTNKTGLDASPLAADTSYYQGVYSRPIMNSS

N#CCC#N
active: [4] 63.4 µM
inactive: [1] | [2] | [3] | [5] | [6] | [7] | [8] | [9] | [10] | [11] | [12] | [13] | [14] | [15] | [16] | [17] | [18] | [19]

CC(C)(C)c1ccc(CCOc2ncnc3ccccc23)cc1
inactive: [1] | [2] | [3] | [4] | [5] | [6] | [7] | [8] | [9] | [10] | [11] | [12] | [13] | [14] | [15] | [20] | [17] | [18] | [19]

O=S(=O)(c1ccc(Cl)cc1)c1cc(Cl)c(Cl)cc1Cl
inactive: [1] | [2] | [3] | [5] | [6] | [7] | [8] | [9] | [10] | [11] | [12] | [13] | [14] | [15] | [16] | [17] | [18] | [19]
active: [4] 100 µM | [20] 19.3 µM

C[C@H]1C(=O)O[C@@H]2CCN3CC=C(COC(=O)[C@](C)(O)[C@]1(C)O)[C@H]23
inactive: [1] | [2] | [3] | [4] | [5] | [6] | [7] | [8] | [9] | [10] | [11] | [12] | [13] | [14] | [15] | [20] | [16] | [17] | [18] | [19]

CCCCOC(=O)COC(=O)c1ccccc1C(=O)OCCCC
inactive: [1] | [2] | [3] | [4] | [5] | [6] | [7] | [8] | [9] | [10] | [11] | [12] | [13] | [14] | [15] | [16] | [17] | [18]

CCOC(=O)CC(=O)CCl
active: [1] 75.2 µM | [2] 44 µM | [6] 128 µM | [8] 32.2 µM | [11] 26.4 µM | [12] 133 µM | [15] 26.1 µM | [17] 31.2 µM
inactive: [3] | [4] | [5] | [7] | [9] | [10] | [13] | [14] | [16] | [18] | [19]

N#CCCC(Br)(C#N)CBr (stereo not given)
inactive: [1] | [3] | [5] | [7] | [9] | [10] | [11] | [12] | [13] | [14] | [16] | [18] | [19]
active: [2] 49.9 µM | [4] 55.3 µM | [6] 62.4 µM | [8] 45.3 µM | [15] 53.6 µM | [20] 53.9 µM | [17] 60.8 µM
